From PubChem BioAssay (Tox21)
Inconclusive results are not listed. A call without a number means that no potency is given here. Calls of active or inactive are those of the source. Unless noted, the call rests on the fitted dose curve.

Columns and labels:
[1] = molecular target: Gonadotropin-releasing hormone receptor (Homo sapiens) (UniProt P30968); experiment: Human gonadotropin-releasing hormone receptor (GnRHR) small molecule agonists, calcium flux assay in GnRHR-HEK293 cells (AID 1920063); further: nearly all actives have a fitted effect of over 35% in size
Method in brief: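 Tox21-format agonist screen using human GnRHR-expressing HEK293 cells and a fluorescent calcium dye; kinetic 3-min fluorescence reading after compound addition, 15-point concentration series run in triplicate.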

[2] = molecular target: KiSS-1 receptor (Homo sapiens) (UniProt Q969F8); experiment: Human kisspeptin (KISS1R) small molecule agonists, calcium flux assay in KISS1R-HEK293 cells (AID 1920064; active means well fitted activation curve with a large enough effect in the repeat runs)
Method in brief: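 Intracellular calcium mobilization in KISS1R-HEK293 cells was recorded by fluorescence (Ex/Em 480/540) for 3 min following compound addition to cells pre-loaded 1 h with calcium dye.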

[3] = G protein-coupled receptor (GPCR) small molecule agonists, calcium flux assay: HEK293 wild type cell line counter screen (AID 1920065)
Method in brief: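 In this agonist-mode screen, ATP is the positive control and DMSO the vehicle. Cells grow 18 h before a 1 h dye incubation at 37 C; signal is taken at Ex/Em 480/540 over 3 min.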

[4] = cAMP Responsive Elements (CRE) small molecule agonists, cell-based qHTS assay (AID 1963590)
Method in brief: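 FRET-based beta-lactamase readout (LiveBLAzer B/G, 2 h RT) quantified CRE activation in HEK 293T CRE-bla cells after 3 h treatment with DMSO-dissolved compounds.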

[5] = cAMP Responsive Elements (CRE) small molecule antagonists, cell-based qHTS assay (AID 1963591; active means well fitted inhibition curve with a large enough effect in the signal ratio in the repeat runs, not every such curve was filed as active; the % refers to the signal ratio)
Method in brief: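 qHTS in CRE-bla HEK 293T cells: compound in DMSO, then 0.25 uM NKH477 (final), 3 h at 37 °C/5% CO2; beta-lactamase FRET read-out after 2 h substrate incubation.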

[6] = molecular target: D(2) dopamine receptor (Homo sapiens) (UniProt P14416); experiment: Dopamine D2 receptor (DRD2) small molecule agonists, cell-based qHTS assay (AID 1963594); further: nearly all actives have a fitted effect of over 35% in size
Method in brief: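 cAMP accumulation in DRD2-HEK293 cells measured by HTRF after 1 h detection; compounds added 10 min before NKH477 (200nM […]) forskolin-analogue stimulation, 30 min at room temperature, with Ro20-1724 present at 0.1 mM final.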

[7] = molecular target: D(2) dopamine receptor (Homo sapiens) (UniProt P14416); experiment: Dopamine D2 receptor (DRD2) small molecule antagonists, cell-based qHTS assay (AID 1963595; active means well fitted inhibition curve with a large enough effect in the signal ratio in the repeat runs, with a control signal flat; the % refers to the signal ratio)
Method in brief: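 Cells were plated and grown for 24 h at 37 °C. Ro20-1724 (0.1 mM final) went in first, then compound for 10 min. NKH477 (200 nM) with quinpirole (12 nM) followed for 30 min at RT, then HTRF detection reagents for 1 h.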

[8] = molecular target: 5-hydroxytryptamine receptor 2A (Homo sapiens) (UniProt P28223); experiment: 5-hydroxytryptamine receptor 2A (HTR2A) small molecule antagonists, cell-based qHTS assay (AID 1963586); further: nearly all actives have a fitted effect of over 45% in size
Method in brief: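 Antagonist-mode intracellular calcium assay: DOI (4 nM) added after 5 min compound pre-incubation at room temperature to dye-loaded HTR2A-CHO cells. Fluorescence followed for 3 min, sampled every second.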

[9] = molecular target: 5-hydroxytryptamine receptor 2A (Homo sapiens) (UniProt P28223); experiment: 5-hydroxytryptamine receptor 2A (HTR2A) small molecule agonists, cell-based qHTS assay (AID 1963587); further: nearly all actives have a fitted effect of over 30% in size
Method in brief: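 Kinetic calcium-flux fluorescence (2 min, 1 sec intervals) after compound addition in agonist mode. HTR2A-CHO cells were cultured 18 h, then dye-loaded 1 h at 37 C.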

[10] = molecular target: Muscarinic acetylcholine receptor M1 (Homo sapiens) (UniProt P11229); experiment: Cholinergic receptor muscarinic 1 (CHRM1) small molecule antagonists, cell-based qHTS assay (AID 1963588); further: nearly all actives have a fitted effect of over 40% in size
Method in brief: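 CHRM1-CHO calcium-flux assay, antagonist mode. Cells were seeded 18 h, dye-loaded 1 h at 37 C and given compound for 5 min at RT, then acetylcholine was added at 50nM. FDSS fluorescence was read 3 min; 15 concentrations, three runs.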

[11] = molecular target: Muscarinic acetylcholine receptor M1 (Homo sapiens) (UniProt P11229); experiment: Cholinergic receptor muscarinic 1 (CHRM1) small molecule agonists, cell-based qHTS assay (AID 1963589); further: nearly all actives have a fitted effect of over 35% in size
Method in brief: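 Stable CHRM1-CHO cells (human receptor) were incubated 18 h, dye-loaded for 1 h at 37 C and exposed to test compounds for agonist activity, with calcium-dependent fluorescence followed kinetically.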

[12] = molecular target: Beta-2 adrenergic receptor (Homo sapiens) (UniProt P07550); experiment: Adrenergic beta2 receptor (ADRB2) small molecule antagonists, cell-based qHTS assay (AID 1963592); further: nearly all actives have a fitted effect of over 50% in size; further: potency means the concentration at half of the fitted maximal effect
Method in brief: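 Cells (CHO, stable ADRB2 overexpression) incubated 18-20hr at 37C; compounds added from DMSO; agonist mix (1nM isoproterenol, 100uM IBMX, 25uM Ro-20-1724) added; 0.5hr RT; d2-cAMP and anti-cAMP-cryptate added; 1hr RT; 665/615 nm read.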

[13] = molecular target: Beta-2 adrenergic receptor (Homo sapiens) (UniProt P07550); experiment: Adrenergic beta2 receptor (ADRB2) small molecule agonists, cell-based qHTS assay (AID 1963593);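 further: CHO cells stably overexpressing human ADRB2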
Method in brief: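 CHO cells stably over-expressing ADRB2 were plated overnight at 37C, then dosed with compounds plus a stimulation mix containing 100uM IBMX and 25uM Ro-20-1724 for 0.5hr at room temperature. cAMP was measured by HTRF competition, 1hr.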

[14] = p53 small molecule agonists, cell-based qHTS assay: qHTS cell viability counter screen (AID 1963581); further: nearly all actives have a fitted effect of over 45% in size
Method in brief: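 Compounds are pinned onto HCT-116 p53RE-bla cells and left 16 h at 37 C. Following the reporter FRET read, ATP is quantified by CellTiter-Glo luminescence after 30 min at room temperature.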

[15] = p53 small molecule agonists, cell-based qHTS assay with human liver microsomes (AID 1963577)
Method in brief: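 p53RE-bla reporter cells were pre-incubated 5 h at 37 C, then treated with compounds plus human liver microsomes (0.5 mg/mL final) and NADPH (0.5 mg/mL final) for 16 h at 37 C. Beta-lactamase activity was read by LiveBLAzer fluorescence after 2 h at room temperature.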

[16] = p53 small molecule agonists, cell-based qHTS assay with rat liver microsomes (AID 1963578)
Method in brief: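 p53RE-bla cells were exposed to compounds together with rat liver microsomes (0.5 mg/mL final) and NADPH (0.5 mg/mL final) for 16 h at 37 C, then read by LiveBLAzer beta-lactamase fluorescence after 2 h at room temperature.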

[17] = p53 small molecule agonists, cell-based qHTS assay with human liver microsomes: qHTS cell viability counter screen (AID 1963579); further: nearly all actives have a fitted effect of over 45% in size
Method in brief: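 p53RE-bla cells (4,000/well) were pre-incubated 5 h at 37 C, then given compounds in DMSO plus human liver microsomes (0.5 mg/mL final) and NADPH (0.5 mg/mL final) for 16 h at 37 C. Viability was read by CellTiter-Glo luminescence.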

[18] = p53 small molecule agonists, cell-based qHTS assay with rat liver microsomes: qHTS cell viability counter screen (AID 1963580); further: nearly all actives have a fitted effect of over 45% in size
Method in brief: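 HCT-116 p53RE-bla, 4,000 cells/well, 5 h pre-incubation; cpd + rat liver microsomes 0.5 mg/mL + NADPH 0.5 mg/mL (final); 16 h, 37 C; CellTiter-Glo, 30 min RT; luminescence.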

[19] = p53 small molecule agonists, cell-based qHTS assay (AID 1963582; active means well fitted activation curve with a large enough effect in the signal ratio in the repeat runs, not every such curve was filed as active; the % refers to the signal ratio; further: potency means the concentration at half of the fitted maximal effect)
Method in brief: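 Agonist activity was scored from beta-lactamase FRET fluorescence in p53RE-bla cells treated 16 h at 37 C with compounds in DMSO, substrate incubation being 2 h at room temperature.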

Sequence of 5-hydroxytryptamine receptor 2A (Homo sapiens) (P28223 whole entry, looked up): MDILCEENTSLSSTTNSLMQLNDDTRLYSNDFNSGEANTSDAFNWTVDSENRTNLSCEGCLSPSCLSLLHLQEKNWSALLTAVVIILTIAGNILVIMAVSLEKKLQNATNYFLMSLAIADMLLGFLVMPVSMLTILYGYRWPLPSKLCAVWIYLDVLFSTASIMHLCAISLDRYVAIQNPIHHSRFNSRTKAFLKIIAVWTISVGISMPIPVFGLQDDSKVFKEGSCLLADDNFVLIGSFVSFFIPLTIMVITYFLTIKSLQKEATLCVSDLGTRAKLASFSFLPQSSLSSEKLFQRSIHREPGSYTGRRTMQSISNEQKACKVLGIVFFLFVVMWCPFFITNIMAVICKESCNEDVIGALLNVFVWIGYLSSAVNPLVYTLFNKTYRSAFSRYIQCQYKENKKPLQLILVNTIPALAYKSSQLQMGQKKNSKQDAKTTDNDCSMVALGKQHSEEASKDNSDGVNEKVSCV
Sequence of Gonadotropin-releasing hormone receptor (Homo sapiens) (P30968 whole entry, looked up): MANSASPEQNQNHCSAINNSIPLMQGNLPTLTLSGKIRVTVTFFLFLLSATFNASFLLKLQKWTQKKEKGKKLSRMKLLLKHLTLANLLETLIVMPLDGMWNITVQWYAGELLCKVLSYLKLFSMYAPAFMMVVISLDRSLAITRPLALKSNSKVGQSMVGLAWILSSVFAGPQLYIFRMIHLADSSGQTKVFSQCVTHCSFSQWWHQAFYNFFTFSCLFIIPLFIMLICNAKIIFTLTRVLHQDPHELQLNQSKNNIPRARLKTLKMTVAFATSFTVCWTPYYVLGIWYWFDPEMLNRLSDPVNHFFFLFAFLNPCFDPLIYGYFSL
Sequence of KiSS-1 receptor (Homo sapiens) (Q969F8 whole entry, looked up): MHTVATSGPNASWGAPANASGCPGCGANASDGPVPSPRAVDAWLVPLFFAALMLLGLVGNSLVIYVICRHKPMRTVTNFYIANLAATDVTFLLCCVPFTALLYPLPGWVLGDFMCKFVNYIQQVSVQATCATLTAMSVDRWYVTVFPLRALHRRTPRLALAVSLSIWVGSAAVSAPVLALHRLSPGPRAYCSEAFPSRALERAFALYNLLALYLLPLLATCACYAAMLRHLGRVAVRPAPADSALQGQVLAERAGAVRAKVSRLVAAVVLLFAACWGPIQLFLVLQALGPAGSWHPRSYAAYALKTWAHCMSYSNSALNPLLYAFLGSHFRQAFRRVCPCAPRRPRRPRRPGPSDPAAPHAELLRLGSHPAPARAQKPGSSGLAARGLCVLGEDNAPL
Sequence of D(2) dopamine receptor (Homo sapiens) (P14416 whole entry, looked up): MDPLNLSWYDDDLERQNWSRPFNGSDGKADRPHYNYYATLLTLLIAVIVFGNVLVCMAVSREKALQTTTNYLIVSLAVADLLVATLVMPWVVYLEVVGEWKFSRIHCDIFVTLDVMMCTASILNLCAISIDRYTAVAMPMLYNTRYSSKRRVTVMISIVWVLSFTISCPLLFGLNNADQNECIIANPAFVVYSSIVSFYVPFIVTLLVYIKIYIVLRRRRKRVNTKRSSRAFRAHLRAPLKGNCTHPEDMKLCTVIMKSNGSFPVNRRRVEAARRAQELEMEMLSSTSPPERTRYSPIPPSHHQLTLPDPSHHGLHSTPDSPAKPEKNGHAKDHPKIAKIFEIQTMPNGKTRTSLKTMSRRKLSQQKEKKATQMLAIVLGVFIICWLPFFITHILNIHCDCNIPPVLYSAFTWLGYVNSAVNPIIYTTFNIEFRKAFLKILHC
Sequence of Beta-2 adrenergic receptor (Homo sapiens) (P07550 whole entry, looked up): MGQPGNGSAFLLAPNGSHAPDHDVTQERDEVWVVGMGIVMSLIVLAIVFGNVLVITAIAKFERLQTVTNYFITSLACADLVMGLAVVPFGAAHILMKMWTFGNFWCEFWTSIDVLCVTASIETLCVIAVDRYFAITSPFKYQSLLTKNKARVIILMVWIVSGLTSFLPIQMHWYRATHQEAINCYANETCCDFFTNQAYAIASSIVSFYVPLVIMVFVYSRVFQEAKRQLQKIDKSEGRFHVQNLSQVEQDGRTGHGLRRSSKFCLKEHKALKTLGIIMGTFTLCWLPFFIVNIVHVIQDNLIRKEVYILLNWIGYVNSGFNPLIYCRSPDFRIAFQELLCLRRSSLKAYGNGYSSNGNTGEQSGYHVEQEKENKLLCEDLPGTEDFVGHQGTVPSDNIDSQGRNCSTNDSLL
Sequence of Muscarinic acetylcholine receptor M1 (Homo sapiens) (P11229 whole entry, looked up): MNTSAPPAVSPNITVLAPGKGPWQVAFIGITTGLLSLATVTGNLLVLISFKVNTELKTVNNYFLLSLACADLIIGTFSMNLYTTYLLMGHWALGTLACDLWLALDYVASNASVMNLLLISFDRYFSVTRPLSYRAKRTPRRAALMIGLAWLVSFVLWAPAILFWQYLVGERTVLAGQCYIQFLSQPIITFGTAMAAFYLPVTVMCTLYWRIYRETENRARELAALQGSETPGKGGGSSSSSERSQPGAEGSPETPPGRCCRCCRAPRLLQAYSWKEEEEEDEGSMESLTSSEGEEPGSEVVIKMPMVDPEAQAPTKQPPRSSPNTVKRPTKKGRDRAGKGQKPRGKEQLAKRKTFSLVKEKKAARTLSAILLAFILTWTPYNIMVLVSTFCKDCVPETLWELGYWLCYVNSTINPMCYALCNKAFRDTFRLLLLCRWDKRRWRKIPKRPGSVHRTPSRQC

Row | SMILES | Potency [1] | Potency [2] | Potency [3] | Potency [4] | Potency [5] | Potency [6] | Potency [7] | Potency [8] | Potency [9] | Potency [10] | Potency [11] | Potency [12] | Potency [13] | Potency [14] | Potency [15] | Potency [16] | Potency [17] | Potency [18] | Potency [19]
1 | CN(C)CCOC(c1ccccc1)c1ccccc1 (tested in a mixture with another compound) | inactive | inactive | inactive | inactive | inactive | inactive | inactive | – | – | – | – | – | – | – | – | – | – | – | –
2 | OCC(O)CO | inactive | inactive | inactive | inactive | inactive | inactive | inactive | inactive | inactive | inactive | inactive | inactive | inactive | – | – | – | – | – | –
3 | CC(C)c1c(C(=O)Nc2ccccc2)c(-c2ccccc2)c(-c2ccc(F)cc2)n1CC[C@@H](O)C[C@@H](O)CC(=O)O | inactive | inactive | inactive | – | – | – | inactive | – | – | – | – | inactive | – | inactive | – | – | – | – | –
4 | CN(C)CCCN1c2ccccc2CCc2ccccc21 | inactive | inactive | inactive | inactive | inactive | inactive | inactive | – | inactive | – | inactive | 29.8 µM (active) | – | – | – | – | – | – | –
5 | CC(C)CCCCCCN | inactive | inactive | – | inactive | inactive | inactive | inactive | inactive | inactive | inactive | inactive | inactive | – | inactive | inactive | inactive | inactive | inactive | inactive
6 | Clc1ccccc1CN1CCc2sccc2C1 | inactive | inactive | inactive | inactive | – | inactive | inactive | – | – | – | – | inactive | inactive | – | – | – | – | – | –
7 | CC(C)(C)NC(=O)[C@@H]1C[C@@H]2CCCC[C@@H]2CN1C[C@@H](O)[C@H](Cc1ccccc1)NC(=O)[C@H](CC(N)=O)NC(=O)c1ccc2ccccc2n1 | inactive | inactive | inactive | – | – | inactive | inactive | – | – | – | – | – | – | – | – | – | – | – | –
8 | CC(C)(C)c1ccc(C(O)CCCN2CCC(C(O)(c3ccccc3)c3ccccc3)CC2)cc1 (stereo not drawn) | inactive | inactive | inactive | – | inactive | inactive | inactive | – | – | – | – | inactive | inactive | – | – | – | – | – | –
9 | Cc1cc(NS(=O)(=O)c2ccc(N)cc2)no1 | inactive | inactive | inactive | inactive | inactive | inactive | inactive | – | – | – | – | inactive | – | – | – | – | – | – | –
10 | CN(C)CCOC(c1ccccc1)c1ccccc1 | inactive | inactive | inactive | inactive | inactive | inactive | inactive | – | – | – | – | inactive | – | inactive | – | – | – | – | –
11 | C(=C(c1ccccc1)c1ccccc1)c1ccccc1 | inactive | inactive | – | inactive | inactive | inactive | – | inactive | inactive | inactive | inactive | inactive | – | inactive | inactive | inactive | inactive | inactive | –
12 | CN(C)C(=O)C(CCN1CCC(O)(c2ccc(Cl)cc2)CC1)(c1ccccc1)c1ccccc1 | inactive | inactive | inactive | – | inactive | inactive | inactive | – | – | – | – | 11.9 µM (active) | – | inactive | – | – | – | – | inactive
13 | COc1c2occc2cc2ccc(=O)oc12 | inactive | inactive | inactive | inactive | inactive | inactive | – | – | – | – | – | inactive | inactive | inactive | – | – | – | – | inactive
14 | CC[C@H]1OC(=O)[C@H](C)[C@@H](O[C@H]2C[C@@](C)(OC)[C@@H](O)[C@H](C)O2)[C@H](C)[C@@H](O[C@@H]2O[C@H](C)C[C@H](N(C)C)[C@H]2O)[C@](C)(O)C[C@@H](C)CN(C)[C@H](C)[C@@H](O)[C@]1(C)O | inactive | inactive | – | inactive | – | inactive | inactive | – | – | – | – | inactive | inactive | inactive | inactive | inactive | inactive | inactive | inactive
15 | CN1[C@@H]2CC[C@@H]1CC(OC(=O)C(CO)c1ccccc1)C2 (stereo partly drawn) | inactive | inactive | inactive | inactive | inactive | inactive | inactive | – | – | – | – | inactive | – | – | – | – | – | – | –
16 | O=C(CS(=O)Cc1ccco1)NC/C=C\COc1cc(CN2CCCCC2)ccn1 (stereo not drawn) | inactive | inactive | – | inactive | inactive | inactive | inactive | inactive | inactive | inactive | inactive | – | inactive | inactive | inactive | inactive | inactive | inactive | inactive
17 | NC(=O)c1ccccc1C(N)=O | inactive | inactive | – | inactive | inactive | – | inactive | inactive | inactive | inactive | inactive | inactive | – | – | inactive | inactive | inactive | inactive | 45.9 µM (active)
